Laboratory results reported in article PMC4336329 (PLoS ONE, 2015).
Hit rate of the full screen: of about 310,000 compounds, about 14,000 (4.5%) showed an effect of 50% or more. Effects have a minus sign here. What follows is part of a selection rich in strong results, with near analogues and random picks from the rest.

biological target: human ether-à-go-go-related gene (hERG) potassium channel (human, UniProt Q12809); test: primary screen, population patch clamp on CHO cells stably expressing hERG; higher = less effect of the substance
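Further: peak tail current of the secondary pulse compared with the same well before compound.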

Sequence of human ether-à-go-go-related gene (hERG) potassium channel (Q12809 whole entry, looked up): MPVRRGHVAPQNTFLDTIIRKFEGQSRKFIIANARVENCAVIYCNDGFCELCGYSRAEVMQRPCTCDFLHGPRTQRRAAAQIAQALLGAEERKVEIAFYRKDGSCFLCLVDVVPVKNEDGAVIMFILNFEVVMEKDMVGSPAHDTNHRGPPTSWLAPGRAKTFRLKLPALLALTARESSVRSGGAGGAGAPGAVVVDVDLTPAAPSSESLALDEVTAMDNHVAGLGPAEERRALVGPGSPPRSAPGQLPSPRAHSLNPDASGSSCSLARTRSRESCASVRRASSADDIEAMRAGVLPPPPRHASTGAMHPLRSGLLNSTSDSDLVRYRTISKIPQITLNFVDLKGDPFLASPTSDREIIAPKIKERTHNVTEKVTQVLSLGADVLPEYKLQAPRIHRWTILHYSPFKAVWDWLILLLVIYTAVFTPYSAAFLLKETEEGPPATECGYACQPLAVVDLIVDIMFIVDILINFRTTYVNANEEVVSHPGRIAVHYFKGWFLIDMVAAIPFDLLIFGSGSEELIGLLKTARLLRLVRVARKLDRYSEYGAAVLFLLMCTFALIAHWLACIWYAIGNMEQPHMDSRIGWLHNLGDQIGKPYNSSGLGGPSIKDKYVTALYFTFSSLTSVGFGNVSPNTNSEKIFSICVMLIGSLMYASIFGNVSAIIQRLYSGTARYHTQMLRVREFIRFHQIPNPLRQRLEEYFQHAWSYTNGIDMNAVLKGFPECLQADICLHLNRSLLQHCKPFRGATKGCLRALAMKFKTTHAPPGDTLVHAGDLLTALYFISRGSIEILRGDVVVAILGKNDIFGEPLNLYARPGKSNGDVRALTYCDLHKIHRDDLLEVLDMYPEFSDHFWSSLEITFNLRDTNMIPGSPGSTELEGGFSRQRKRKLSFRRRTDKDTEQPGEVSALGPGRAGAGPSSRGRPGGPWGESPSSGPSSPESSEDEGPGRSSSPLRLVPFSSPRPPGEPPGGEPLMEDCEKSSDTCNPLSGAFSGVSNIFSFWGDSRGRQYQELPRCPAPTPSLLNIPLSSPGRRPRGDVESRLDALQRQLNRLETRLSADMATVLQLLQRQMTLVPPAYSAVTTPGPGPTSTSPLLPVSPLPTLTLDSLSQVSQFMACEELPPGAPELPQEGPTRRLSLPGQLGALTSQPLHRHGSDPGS

First: O=C(CSc1nnc(Cn2c(=O)sc3ccccc32)n1-c1ccccc1)N1CCCCCC1
Second: CCCn1c(NC(=O)C2CCN(S(=O)(=O)c3cccs3)CC2)nc2ccccc21
The “hERG current change (%, negative = inhibition) at 10uM” value of the first is higher: -12.5% for the first, -68.8% for the second.

Compared with `CCO[C@@H]1OC(C(=O)NCc2ccccc2)=C[C@H](c2coc3ccccc3c2=O)[C@H]1CCCO`, `COc1ccc(OC)c(-c2c(=O)n(OCc3ccccc3Br)c3ccccc3[n+]2[O-])c1` is higher in “hERG current change (%, negative = inhibition) at 10uM” value: -47.5% for the first, 11.5% for the second.

First: O=C(Nc1ccccc1)C1CCN(S(=O)(=O)c2cccs2)CC1
Second: O=C(Nc1ccc(F)cc1)C1CCN(S(=O)(=O)c2cccs2)CC1
The “hERG current change (%, negative = inhibition) at 10uM” value of the first is higher: -16.4% for the first, -24.4% for the second.

Going from `CCOC(=O)C1CCN(S(=O)(=O)c2ccc(Cl)s2)CC1` to `CNC(=O)c1ccsc1NC(=O)C1CCN(S(=O)(=O)c2ccc(Cl)s2)CC1`, the “hERG current change (%, negative = inhibition) at 10uM” value falls from -13.3% to -54.9%.

Going from `O=C(Nc1ccc(F)c(F)c1)C1CCN(S(=O)(=O)c2cccs2)CC1` to `Cc1ccc(NC(=O)C2CCN(S(=O)(=O)c3cccs3)CC2)cc1C`, the “hERG current change (%, negative = inhibition) at 10uM” value rises from -53.7% to -31.1%.

First: N#Cc1ccsc1NC(=O)C1CCN(S(=O)(=O)c2cccs2)CC1
Second: NC(=O)c1ccsc1NC(=O)C1CCN(S(=O)(=O)c2cccs2)CC1
The “hERG current change (%, negative = inhibition) at 10uM” value of the first is higher: -20.2% for the first, -52.4% for the second.

Going from `CNC(=O)c1ccsc1NC(=O)C1CCN(S(=O)(=O)c2cccs2)CC1` to `CNC(=O)c1ccsc1NC(=O)C1CCCN1S(=O)(=O)c1cccs1` (stereo not shown), the “hERG current change (%, negative = inhibition) at 10uM” value rises from -55.1% to 7.6%.

Going from `O=C(Nc1nccs1)C1CCN(S(=O)(=O)c2cccs2)CC1` to `Cc1csc(NC(=O)C2CCN(S(=O)(=O)c3cccs3)CC2)n1`, the “hERG current change (%, negative = inhibition) at 10uM” value falls from -24.1% to -27.3%.

First: CNC(=O)c1ccsc1NC(=O)c1ccc(Cl)s1
Second: CN1CCc2c(sc(NC(=O)C3CCN(S(=O)(=O)c4cccs4)CC3)c2C(N)=O)C1.Cl
The “hERG current change (%, negative = inhibition) at 10uM” value of the first is higher: -0.512% for the first, -30.8% for the second.

First: CCC(c1nnc(SCC(=O)NCCc2ccc(Cl)cc2Cl)o1)N(C)C (stereo not shown)
Second: CC(C)CCn1c(Sc2nc3ccccc3o2)nc2c1c(=O)[nH]c(=O)n2C
The “hERG current change (%, negative = inhibition) at 10uM” value of the first is higher: -19.9% for the first, -20.8% for the second.

Compared with `Cc1nn(-c2ccccn2)c2c1-c1nc(N)ncc1CC2`, `Cc1ccc(-c2ocnc2C(=O)N2CCOCC2)cc1` is higher in “hERG current change (%, negative = inhibition) at 10uM” value: 5.03% for the first, 21.4% for the second.

Compared with `CC(=O)N1CCc2c(sc(NC(=O)C3CCN(S(=O)(=O)c4cccs4)CC3)c2C(N)=O)C1`, `CCCN1CCc2c(sc(NC(=O)C3CCN(S(=O)(=O)c4cccs4)CC3)c2C(N)=O)C1.Cl` is lower in “hERG current change (%, negative = inhibition) at 10uM” value: -29.4% for the first, -61.3% for the second.

In the case of `O=C(Nc1nc2ccccc2[nH]1)C1CCN(S(=O)(=O)c2cccs2)CC1`, the “hERG current change (%, negative = inhibition) at 10uM” value is reported as -0.923%.
